# Experimental data reported in PubChem BioAssay (NCI).
# The panel holds about 83,000 compounds, 20% with a hit somewhere; the sample as a whole holds those more often.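 Each cell line was grown in a 96-well plate and treated with one concentration of compound for 48 hours. Values below 10 were considered active.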 Active and inactive are the calls of the source.
# System: SF-295 CNS
# Experiment: NCI-60 one-dose screen, 48 h (100 = growth as untreated, 0 = no growth, -100 = all killed)
# Conditions: 10 µM unless noted
row,SMILES,growth
1,O=C1OC(N(Cc2ccc(Cl)cc2)c2ccccc2)c2ccccc21 (stereo not given),104% (inactive)
2,CN(C)CC/C=C1\c2ccccc2Sc2ccc(Cl)cc21,75.4% (inactive)
3,O=C(Nc1cccc(-n2ccc3c(NC(=O)c4ccccc4)nccc32)c1)Nc1cc(C(F)(F)F)cc(C(F)(F)F)c1,-19.2% (active)
4,CCCCC(=O)Nc1nc2ccc(SCCC)cc2s1,45.1% (inactive)
5,CCN(CC)c1ccc(C2CC(c3cc(OC)c(OC)c(OC)c3)=NN2)cc1 (stereo not given),33.9% (inactive)
6,c1ccc2nc(Cn3cc[n+](Cc4ccc5ccccc5n4)c3)ccc2c1,91.5% (inactive)
7,Clc1ccc(OCc2nc(-c3ccccc3)n[nH]2)c(Cl)c1,97.8% (inactive)
8,CC(C)CNCC(=O)Nc1ccc(Cc2ccc(NC(=O)CNCC(C)C)cc2)cc1,78.5% (inactive)
9,O=C(O)c1ccc(-n2cc(/C=N/Nc3ccc(F)cc3)c(-c3cccc(C(F)(F)F)c3)n2)cc1,54% (inactive)
10,CCCCCCCCCCCCCCCCCCNCc1ccc(Cl)cc1,-46.8% (active)
11,COc1ccc(CCNC=O)cc1OC,103% (inactive)
12,O=C(COc1ccc(Cl)cc1Cl)N1N=C(c2ccc(Cl)cc2Cl)CC1(O)c1cc(F)c(Cl)cc1Cl (stereo not given),117% (inactive)
13,Cc1nccc2c3ccc(OCc4cn(Cc5ccc(Br)cc5)nn4)cc3n(CCCc3ccccc3)c12,86.2% (inactive)
14,COc1ccc(-c2c(C#N)cnc(N)c2-c2nc3cc(C)c(C)cc3[nH]2)cc1,27.3% (inactive)
15,O=c1c2ccccc2[nH]n1Cc1ccc2c(c1)OCO2,104% (inactive)
